Data on 3 molecules can be found in ChEMBL document CHEMBL1961873, “Compounds: GSK PKIS; Assays: Nanosyn kinase panel” (2012).

SMILES strings stand for the structures.

Test [1] concerns the target T1, 3-phosphoinositide-dependent protein kinase 1 (Homo sapiens) (UniProt O15530).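 Further: values are mean inhibition of PDK1.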
T1 sequence (whole entry): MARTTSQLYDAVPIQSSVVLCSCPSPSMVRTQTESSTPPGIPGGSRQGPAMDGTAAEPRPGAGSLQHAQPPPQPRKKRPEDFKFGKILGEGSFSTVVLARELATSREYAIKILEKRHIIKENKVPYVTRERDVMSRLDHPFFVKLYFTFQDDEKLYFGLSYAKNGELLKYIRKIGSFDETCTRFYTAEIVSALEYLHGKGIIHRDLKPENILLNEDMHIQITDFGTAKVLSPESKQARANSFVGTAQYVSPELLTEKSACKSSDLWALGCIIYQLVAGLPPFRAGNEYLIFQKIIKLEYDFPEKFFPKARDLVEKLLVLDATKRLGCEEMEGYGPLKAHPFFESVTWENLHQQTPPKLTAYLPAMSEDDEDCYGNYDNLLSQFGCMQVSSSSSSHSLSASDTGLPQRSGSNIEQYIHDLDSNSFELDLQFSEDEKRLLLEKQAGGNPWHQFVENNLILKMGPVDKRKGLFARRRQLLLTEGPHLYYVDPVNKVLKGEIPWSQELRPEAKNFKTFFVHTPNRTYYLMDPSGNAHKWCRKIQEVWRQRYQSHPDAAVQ
Particulars: at 0.1 µM.

Test [2] has as its target cAMP-dependent protein kinase catalytic subunit alpha (Homo sapiens) (UniProt P17612). Particulars: at 0.1 µM.
Test [3] shares this target. Particulars: at 1 µM.
The target of test [4] is Protein kinase C alpha type (Homo sapiens) (UniProt P17252). Particulars: at 0.1 µM.
The target is the same in test [5]. Particulars: at 1 µM.
The target of test [6] is Protein kinase C beta type (Homo sapiens) (UniProt P05771). Particulars: at 0.1 µM.
For test [7] the target is unchanged. Particulars: at 1 µM.
The target of test [8] is Protein kinase C eta type (Homo sapiens) (UniProt P24723). Particulars: at 0.1 µM.
Test [9] has the same target. Particulars: at 1 µM.
The target in test [10] is Protein kinase C gamma type (Homo sapiens) (UniProt P05129). Particulars: at 0.1 µM.
Test [11] shares this target. Particulars: at 1 µM.
Test [12] has as its target T2, Protein kinase C iota type (Homo sapiens) (UniProt P41743).
T2 sequence (whole entry): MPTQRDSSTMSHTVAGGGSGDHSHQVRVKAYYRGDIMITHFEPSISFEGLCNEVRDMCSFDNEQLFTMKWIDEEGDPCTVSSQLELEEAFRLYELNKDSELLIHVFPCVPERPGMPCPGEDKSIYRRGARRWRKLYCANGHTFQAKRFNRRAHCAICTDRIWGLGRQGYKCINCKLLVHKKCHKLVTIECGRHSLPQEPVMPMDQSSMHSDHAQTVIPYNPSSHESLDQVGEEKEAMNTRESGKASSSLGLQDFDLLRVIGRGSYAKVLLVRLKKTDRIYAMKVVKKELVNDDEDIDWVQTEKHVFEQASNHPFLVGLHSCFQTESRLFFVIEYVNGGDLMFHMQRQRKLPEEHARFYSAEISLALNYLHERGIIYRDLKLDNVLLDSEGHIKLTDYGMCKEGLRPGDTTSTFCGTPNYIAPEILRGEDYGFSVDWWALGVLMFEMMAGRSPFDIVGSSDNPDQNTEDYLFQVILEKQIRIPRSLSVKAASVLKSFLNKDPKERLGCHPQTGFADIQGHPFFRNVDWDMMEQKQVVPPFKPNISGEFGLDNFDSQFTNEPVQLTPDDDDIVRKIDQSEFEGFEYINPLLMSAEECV
Particulars: at 0.1 µM.

The target of test [13] is T2, Protein kinase C iota type (Homo sapiens). Particulars: at 1 µM.
For test [14], the target named is Protein kinase C theta type (Homo sapiens) (UniProt Q04759). Particulars: at 0.1 µM.
For test [15] the target is unchanged. Particulars: at 1 µM.
Test [16] concerns the target Protein kinase C beta type (Homo sapiens) (UniProt P05771). Particulars: at 0.1 µM. This is another data set of the same source.
Test [17] shares this target. Particulars: at 1 µM. This is another data set of the same source.
Test [18] concerns the target T3, Serine/threonine-protein kinase D1 (Homo sapiens) (UniProt Q15139).
T3 sequence (whole entry): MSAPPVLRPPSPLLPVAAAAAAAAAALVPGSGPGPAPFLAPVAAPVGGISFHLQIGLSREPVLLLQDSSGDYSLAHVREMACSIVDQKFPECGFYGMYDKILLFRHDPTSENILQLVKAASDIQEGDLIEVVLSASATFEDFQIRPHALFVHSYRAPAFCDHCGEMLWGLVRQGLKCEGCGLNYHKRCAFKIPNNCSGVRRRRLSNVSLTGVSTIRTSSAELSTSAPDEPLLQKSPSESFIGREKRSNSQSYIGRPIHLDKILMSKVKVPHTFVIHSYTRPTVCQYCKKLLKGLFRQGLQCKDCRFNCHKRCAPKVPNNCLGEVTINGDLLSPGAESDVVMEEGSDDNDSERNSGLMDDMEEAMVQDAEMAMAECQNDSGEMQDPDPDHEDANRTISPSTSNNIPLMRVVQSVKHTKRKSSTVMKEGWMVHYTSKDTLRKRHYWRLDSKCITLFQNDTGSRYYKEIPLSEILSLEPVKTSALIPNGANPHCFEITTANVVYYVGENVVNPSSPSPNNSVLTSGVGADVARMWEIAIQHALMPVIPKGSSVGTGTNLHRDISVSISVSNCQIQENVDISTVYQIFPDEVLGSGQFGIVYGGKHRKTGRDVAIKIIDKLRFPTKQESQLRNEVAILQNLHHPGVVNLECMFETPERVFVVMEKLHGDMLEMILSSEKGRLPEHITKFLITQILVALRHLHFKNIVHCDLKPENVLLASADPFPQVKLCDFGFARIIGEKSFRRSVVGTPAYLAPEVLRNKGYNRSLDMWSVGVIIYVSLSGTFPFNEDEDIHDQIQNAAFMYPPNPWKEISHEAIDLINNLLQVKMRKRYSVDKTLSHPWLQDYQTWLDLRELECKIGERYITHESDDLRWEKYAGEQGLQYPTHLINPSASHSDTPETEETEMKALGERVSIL
Particulars: at 0.1 µM.

For test [19], the target named is T3, Serine/threonine-protein kinase D1 (Homo sapiens). Particulars: at 1 µM.
Test [20] deals with T4, Serine/threonine-protein kinase D2 (Homo sapiens) (UniProt Q9BZL6).
T4 sequence (whole entry): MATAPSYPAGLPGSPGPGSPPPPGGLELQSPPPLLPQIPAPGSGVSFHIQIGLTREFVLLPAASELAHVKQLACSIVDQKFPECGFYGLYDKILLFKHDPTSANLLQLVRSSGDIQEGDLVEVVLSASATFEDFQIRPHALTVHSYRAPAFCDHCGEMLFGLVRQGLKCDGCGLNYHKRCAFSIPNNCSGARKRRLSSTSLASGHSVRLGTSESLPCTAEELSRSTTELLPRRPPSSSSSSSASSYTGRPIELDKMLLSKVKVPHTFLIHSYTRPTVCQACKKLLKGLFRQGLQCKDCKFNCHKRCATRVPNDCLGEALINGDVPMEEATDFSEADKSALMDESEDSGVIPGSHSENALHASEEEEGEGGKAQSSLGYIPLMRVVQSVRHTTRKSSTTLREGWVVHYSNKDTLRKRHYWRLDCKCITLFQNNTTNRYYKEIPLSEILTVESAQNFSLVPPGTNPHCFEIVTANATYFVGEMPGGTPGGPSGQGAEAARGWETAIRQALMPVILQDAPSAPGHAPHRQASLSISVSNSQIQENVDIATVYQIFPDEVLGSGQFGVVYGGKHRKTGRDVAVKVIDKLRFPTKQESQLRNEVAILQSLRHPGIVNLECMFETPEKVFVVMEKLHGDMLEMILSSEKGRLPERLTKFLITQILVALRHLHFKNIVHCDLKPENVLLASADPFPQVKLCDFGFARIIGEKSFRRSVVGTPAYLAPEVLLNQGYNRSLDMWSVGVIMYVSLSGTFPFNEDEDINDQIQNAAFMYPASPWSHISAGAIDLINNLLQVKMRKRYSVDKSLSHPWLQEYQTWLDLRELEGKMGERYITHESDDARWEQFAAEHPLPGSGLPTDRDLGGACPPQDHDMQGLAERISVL
Particulars: at 0.1 µM.

Sequence of Protein kinase C eta type (Homo sapiens) (P24723 whole entry): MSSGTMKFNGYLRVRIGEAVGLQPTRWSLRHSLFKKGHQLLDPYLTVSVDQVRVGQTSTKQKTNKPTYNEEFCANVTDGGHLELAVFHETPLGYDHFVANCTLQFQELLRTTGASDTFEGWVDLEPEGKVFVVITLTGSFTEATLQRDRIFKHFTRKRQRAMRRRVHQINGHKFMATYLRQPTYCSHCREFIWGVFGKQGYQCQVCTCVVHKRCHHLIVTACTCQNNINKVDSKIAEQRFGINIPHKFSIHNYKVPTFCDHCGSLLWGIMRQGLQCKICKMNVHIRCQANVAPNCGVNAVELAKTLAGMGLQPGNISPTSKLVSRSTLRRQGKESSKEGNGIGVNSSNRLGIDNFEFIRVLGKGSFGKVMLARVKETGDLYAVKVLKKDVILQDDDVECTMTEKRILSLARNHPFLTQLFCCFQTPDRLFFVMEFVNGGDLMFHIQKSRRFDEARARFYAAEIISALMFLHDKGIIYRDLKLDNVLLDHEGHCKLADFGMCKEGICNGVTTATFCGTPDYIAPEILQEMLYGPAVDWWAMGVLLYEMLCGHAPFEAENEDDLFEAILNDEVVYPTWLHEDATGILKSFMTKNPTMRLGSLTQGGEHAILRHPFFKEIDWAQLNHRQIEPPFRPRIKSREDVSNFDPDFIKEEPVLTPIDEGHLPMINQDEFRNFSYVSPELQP
Sequence of Protein kinase C theta type (Homo sapiens) (Q04759 whole entry, looked up): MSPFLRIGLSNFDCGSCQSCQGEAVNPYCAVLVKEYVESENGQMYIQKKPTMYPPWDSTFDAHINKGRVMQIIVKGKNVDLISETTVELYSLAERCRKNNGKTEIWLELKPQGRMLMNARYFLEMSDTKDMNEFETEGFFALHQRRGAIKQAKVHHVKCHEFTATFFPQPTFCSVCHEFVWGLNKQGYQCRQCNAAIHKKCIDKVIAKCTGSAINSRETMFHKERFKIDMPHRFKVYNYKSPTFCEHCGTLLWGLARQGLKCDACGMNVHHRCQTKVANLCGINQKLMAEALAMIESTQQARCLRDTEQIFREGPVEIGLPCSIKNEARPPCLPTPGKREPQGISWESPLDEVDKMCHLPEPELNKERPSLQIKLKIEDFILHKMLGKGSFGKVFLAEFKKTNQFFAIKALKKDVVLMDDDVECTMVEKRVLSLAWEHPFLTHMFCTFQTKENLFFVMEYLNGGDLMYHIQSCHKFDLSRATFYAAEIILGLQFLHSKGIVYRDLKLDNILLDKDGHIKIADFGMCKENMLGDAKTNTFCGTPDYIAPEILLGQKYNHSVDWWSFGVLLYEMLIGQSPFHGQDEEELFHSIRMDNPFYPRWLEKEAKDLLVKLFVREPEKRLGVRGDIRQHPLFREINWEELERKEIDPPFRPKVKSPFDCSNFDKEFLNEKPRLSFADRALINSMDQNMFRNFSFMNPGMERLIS
Sequence of Protein kinase C beta type (Homo sapiens) (P05771 2-671 limits assumed): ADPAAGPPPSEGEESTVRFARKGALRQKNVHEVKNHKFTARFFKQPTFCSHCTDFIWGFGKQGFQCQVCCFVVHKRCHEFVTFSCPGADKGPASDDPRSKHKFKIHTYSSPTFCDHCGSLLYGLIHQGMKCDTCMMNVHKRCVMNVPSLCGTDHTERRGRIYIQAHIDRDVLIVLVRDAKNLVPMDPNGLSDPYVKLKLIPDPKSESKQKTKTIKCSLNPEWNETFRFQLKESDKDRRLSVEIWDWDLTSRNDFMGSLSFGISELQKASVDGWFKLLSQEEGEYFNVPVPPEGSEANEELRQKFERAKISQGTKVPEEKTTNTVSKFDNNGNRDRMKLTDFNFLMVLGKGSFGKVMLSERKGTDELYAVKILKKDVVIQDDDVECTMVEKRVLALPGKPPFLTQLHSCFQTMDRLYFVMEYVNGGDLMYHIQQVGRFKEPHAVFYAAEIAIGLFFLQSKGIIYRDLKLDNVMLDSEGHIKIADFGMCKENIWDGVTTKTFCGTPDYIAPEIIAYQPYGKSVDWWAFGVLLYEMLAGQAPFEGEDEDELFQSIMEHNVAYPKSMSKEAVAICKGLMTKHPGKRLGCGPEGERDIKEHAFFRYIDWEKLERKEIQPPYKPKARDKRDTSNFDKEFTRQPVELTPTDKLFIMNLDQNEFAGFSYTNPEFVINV

In the case of `Cc1ccc2c(-c3ccnc(Nc4ccc5c(c4)OCCO5)n3)c(-c3ccc(C(F)(F)F)cc3)nn2n1`, the inhibition in [1] is -0.78%; in test [2], 4.47%; in test [3] it was 7.16%; in test [4] it was 0.21%; in [5] it was 1.55%; in test [6] it was 2.2%. Also, the inhibition in test [7] worked out at 2.03%; in test [8], 0.94%; in test [9] it was 3.26%; in [10], 1.27%; in test [11], 3.76%; in test [12], 0.29%. Also, the inhibition in test [13] worked out at 1.15%; in [14], 1.61%; in test [15], 2.73%; in [16], 0.24%; in test [17], 2.06%; in test [18] it was 1.11%. In addition, the values for the inhibition in test [19] and in test [20] were 3.32% and 2.13%, respectively.
Turning to `COc1ccc2ncnc(Nc3ccc(OCc4ccccc4)cc3)c2c1`, the inhibition was 1.04% in test [1]; 2.11% in test [2]; 1.43% in test [3]; -0.06% in test [4]; 1.22% in test [5]; 0.57% in test [6]. Besides, the inhibition in test [7] is 2.16%; in test [8], -0.44%; in test [9], -0.65%; in [10] it was 0.01%; in test [11], 5.03%; in [12] it was 0.61%. Besides, the inhibition in test [13] was -0.95%; in [14], 1.21%; in test [15], 1.19%; in [16], 0.9%; in test [17] it was 1.9%; in [18] it was 3.89%. Besides, the inhibition in test [19] was 3.35%; in test [20], 0.24%.
For `C[C@@H](Oc1cc(-n2cnc3ccc(OCC4CCN(C)CC4)cc32)sc1C(N)=O)c1ccccc1C(F)(F)F`, the inhibition was 0.45% in [1]; -0.41% in [2]; 1.15% in test [3]; 0.1% in test [4]; 9.63% in test [5]; 0.2% in [6]. Further, the inhibition was 5.91% in [7]; -5.73% in test [8]; 5.16% in [9]; 3.29% in [10]; 7.81% in test [11]; -1.38% in test [12]. Moreover, the inhibition in test [13] was 0.4%; in [14] it was 2.09%; in test [15] it was 19.4%; in test [16], 2.07%; in [17] it was 18.8%; in [18], -0.56%. Besides, the inhibition in test [19] was determined as 12.1%; in test [20] it was 2.29%.

Usually inhibition stands for the drop in the measured response relative to a control, in per cent.
